Only some compounds are listed: those with a hit (about 21% of all), similar ones and a draw of the others.
NS1 function inh = qHTS Assay for Inhibitors of Influenza NS1 Protein Function. hit rate 0.4% among 270,000. Potency, µM (series often up to 46.1 µM); calls by dose curve; also: actives are rising curves; nearly all actives have a fitted effect of over 50% in size
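Compounds were scored for reversing the slow growth caused by influenza A NS1 in S. cerevisiae, measured by optical density at 600 nm. Assay medium contained 2% galactose at pH 6.0; NS1-free yeast of the same strain were the positive control.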
Pf growth 96h = Primary qHTS for delayed death inhibitors of the malarial parasite plastid, 96 hour incubation; hit rate 6.9% among 320,000; AID 504834, 2011; Potency, µM (doses to about 28.7 µM), actives largely listed as inhibitors; P. falciparum luciferase reporter growth, 96 h
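Plates of compound plus infected erythrocytes (2% hematocrit, 0.05% parasitemia final) incubate 96 hours, 37 C, 5% CO2. Detection reagent added; reduced luminescence from the parasites' luciferase reporter flags inhibition.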
Shiga toxin inh = A qHTS for Small Molecule Inhibitors of Shiga Toxin; Vero cells, Shiga toxin protein synthesis inhibition reporter; inhibition, % at 38.7 µM; hit rate 9.2% among 290,000; AID 2315, 2010; in the data active = inhibition mostly above about 28%, no sharp cut-off; inactive = mostly below about 43%
FBPA Giardia inh = qHTS Assay for Inhibitors of Fructose-1,6-bisphosphate Aldolase from Giardia Lamblia; A8B2U2; purified Giardia FBPA; Potency, µM (doses to about 59.6 µM), hits mostly inhibitors; hit rate 0.71% among 290,000; also: nearly all actives have a fitted effect of over 55% in size
Target sequence (A8B2U2 whole entry, looked up): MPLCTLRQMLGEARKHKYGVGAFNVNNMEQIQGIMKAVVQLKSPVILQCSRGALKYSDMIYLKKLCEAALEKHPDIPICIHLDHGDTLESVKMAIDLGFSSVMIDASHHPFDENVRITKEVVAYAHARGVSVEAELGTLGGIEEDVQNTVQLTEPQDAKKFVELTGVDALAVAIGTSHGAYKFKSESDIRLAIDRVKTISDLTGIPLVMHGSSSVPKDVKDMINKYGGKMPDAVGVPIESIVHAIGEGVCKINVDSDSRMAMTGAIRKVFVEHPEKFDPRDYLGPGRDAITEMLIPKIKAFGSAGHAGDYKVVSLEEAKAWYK
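Giardia FBPA (40 nM reagent) was preincubated 10 min at RT with compound (up to 57.5 uM final), then substrate plus GAPDH/TPI/NAD/arsenate coupling system with diaphorase/resazurin was added; resorufin fluorescence (525/598 nm) was read after 20 min.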
CHX counter = Cycloheximide Counterscreen for Small Molecule Inhibitors of Shiga Toxin. max response, %. AID 2314, 2010. hit rate 12% among 300,000. cell reporter, cycloheximide protein synthesis inhibition counterscreen; in the data active = max response mostly above about 13%, no sharp cut-off; inactive = mostly below about 14%; also: read at 38.3 µM for the half of the compounds with a filed dose
Pf growth 48h = Primary qHTS for delayed death inhibitors of the malarial parasite plastid, 48 hour incubation | P. falciparum luciferase growth in erythrocytes, 48 h | Potency, µM (highest dose often 28.7 µM), actives largely listed as inhibitors | hit rate 5.9% among 310,000 | AID 504832, 2011
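First compound was added to culture medium, then infected red cells at 0.1% parasitemia and 2% hematocrit (final). After incubation at 37 C under 5% CO2, luciferase detection reagent was dispensed and light output recorded.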
Of the large screens only hits and unclear results are named; the others gave an inactive call. Unless noted, calls follow the shape of the dose curve; as a rule, active = well fitted curve in the direction sought with a large enough effect; inconclusive = small, poorly fitted or top-dose-only effect, or another doubt; inactive = no such curve, though single readings can be large; an effect the other way counts as inactive or inconclusive.

Cc1[nH]c2ccccc2c1C1(O)C(=O)N(Cc2ccc3c(c2)OCO3)c2ccccc21 (centres undefined)	Pf growth 96h 13µM
COc1ccc(NC(=O)c2ccc3nc[nH]c3c2)cc1	Shiga toxin inh 62, CHX counter 38
COc1ccc(O)c(CNc2ccccc2F)c1	none (no result: NS1 function inh)
CCc1nc(SCC(=O)N2CCN(c3ccccc3)CC2)c2oc3ccccc3c2n1	NS1 function inh inconclusive
CCCCn1c(N)c(N(CCOC)C(=O)c2cc3c(s2)CCC3)c(=O)[nH]c1=O	none (no result: NS1 function inh, Shiga toxin inh, FBPA Giardia inh, CHX counter)
CC(CNC(=O)c1ccc(C#N)cc1)NC(=O)c1ccc(C#N)cc1 (centres undefined)	none
CCn1cc(/C=N\NC(=O)c2c[nH]c3ccccc23)c(C)n1	Shiga toxin inh 74
O=C(Nc1cc(N2CCOCC2)ncn1)c1ccc(F)cc1	Pf growth 96h inconclusive, Shiga toxin inh 75, CHX counter 33
Cc1ccc(OCc2ccc(C(=O)N3CCOCC3)cc2)cc1C	Shiga toxin inh 54, CHX counter 31
Cn1cc(CN2CCC[C@H]2CO)c(-c2cccc(Cl)c2)n1	Pf growth 96h inconclusive, CHX counter 27
Cn1nc(-c2ccccc2F)c2cc(C(=O)Nc3ccc4c(c3)OCCO4)sc21	none (no result: Pf growth 48h)
CCC1OC(=O)C(C)[C@@H](O[C@H]2C[C@@](C)(OC)C(O)C(C)O2)C(C)[C@@H](O[C@@H]2OC(C)CC(N(C)C)C2O)[C@](C)(O)CC(C)/C(=N\OCOCCOC)[C@H](C)C(O)[C@]1(C)O (some centres undefined)	none (no result: NS1 function inh, Pf growth 96h, Shiga toxin inh, CHX counter, Pf growth 48h)
Cn1c(=O)c2cn3c(c2n(C)c1=O)C(c1ccccc1)CC(c1ccccc1)=N3 (centres undefined)	Shiga toxin inh 105, CHX counter 38, Pf growth 48h inconclusive
COc1c2c(nc3ccccc13)O[C@H]([C@@](C)(O)CO)C2	none (no result: NS1 function inh, Pf growth 96h, Shiga toxin inh, CHX counter, Pf growth 48h)
Cc1cc(N2CCOCC2)nc2ccc(NC(=O)CCC(=O)N3CCN(c4ccc(F)cc4)CC3)cc12	Pf growth 96h inconclusive, FBPA Giardia inh inconclusive, Pf growth 48h inconclusive
CN(C)c1cccc(C(=O)OCc2cc(=O)oc3cc(O)ccc23)c1	CHX counter 16, Pf growth 48h 12µM (no result: Pf growth 96h)
COc1ccc(-c2cn(-c3cccc(C)c3)c(=O)[nH]2)cc1OC	none
COc1ccc(OC)c(NC(=O)CSc2nnc(NC(=O)c3ccco3)s2)c1	none (no result: FBPA Giardia inh)
COc1ccc2nc(NC(=O)c3ccccc3O)sc2c1	Shiga toxin inh 63, CHX counter 58
Cc1cc(O)c(-c2cc(C(=O)Nc3cccnc3)[nH]n2)cc1C	Pf growth 96h 2.08µM, Shiga toxin inh 52.4, CHX counter 43.4, Pf growth 48h 2.62µM
Cc1cccc(CCNCc2cc3ccc(C)cc3[nH]c2=O)c1	none
CC(NS(=O)(=O)c1ccc(Cl)cc1)C(=O)N1CCOCC1 (centres undefined)	none
Cc1ccc(/C=C/C(=O)c2ccc(N3CCOCC3)cc2)s1	CHX counter 27 (no result: NS1 function inh)
Cn1c(CN2CCN(C(=O)c3ccc(F)cc3)CC2)nc2cc([N+](=O)[O-])ccc21	Pf growth 96h 13µM, Pf growth 48h inconclusive
CC(C)N(C(=O)COC(=O)c1cccc(N(C)C)c1)c1ccccc1	Pf growth 96h inconclusive, Pf growth 48h inconclusive
CC(C)CN1C(=O)C(=O)N(CC(=O)NC(C)CCc2ccccc2)C1=O (centres undefined)	none (no result: NS1 function inh, Shiga toxin inh, FBPA Giardia inh, CHX counter)
C/C(Cn1nc([N+](=O)[O-])cc1C)=N\NC(=O)COc1ccccc1[N+](=O)[O-]	Shiga toxin inh active, CHX counter 25
O=C(Nc1ccc(N=Nc2ccccc2)cc1)c1ccccc1Cl	Shiga toxin inh 73, CHX counter 27
CN(c1ccc(OCC(=O)N2CCCC2)cc1)S(=O)(=O)c1ccc(Cl)cc1	Pf growth 96h inconclusive, Pf growth 48h 10.4µM (no result: NS1 function inh, Shiga toxin inh, FBPA Giardia inh, CHX counter)
O=C(Nc1cc(N2CCCCC2)ncn1)c1ccc(F)cc1	Pf growth 96h inconclusive, CHX counter 26
Cc1ccc(-c2cc(NC(=O)c3ccccc3)on2)cc1	Shiga toxin inh 93.6, CHX counter 22.8
COc1ccccc1C(=O)Nc1ccnn1C1CCN(C(C)CSC)CC1 (centres undefined)	Pf growth 96h inconclusive
CCN(CC)c1ccc(NC(=O)CCN2C(=O)c3ccccc3S2(=O)=O)c(C)c1	none (no result: NS1 function inh, Shiga toxin inh, FBPA Giardia inh, CHX counter)
COCCn1c(-c2ccc(-c3ccc([N+](=O)[O-])cc3Br)o2)nc2c1c(=O)[nH]c(=O)n2CC(C)C	none (no result: NS1 function inh)
CC(C)N(CCO)Cc1nc(C(c2ccccc2)c2ccccc2)no1	Pf growth 96h 9.28µM, Pf growth 48h inconclusive
CC(c1ccccc1)N1CCn2c(nc3cc(NC(=O)c4cccs4)ccc32)C1 (centres undefined)	CHX counter 21, Pf growth 48h inconclusive (no result: Pf growth 96h)
Cc1cccc(C)c1OCCn1c(CCNC(=O)C2CCCCC2)nc2ccccc21	none (no result: NS1 function inh, Pf growth 96h, FBPA Giardia inh, Pf growth 48h)
CCCCNC(=O)c1cc(-c2ccc(OC)c(OC)c2)on1	Pf growth 96h 3.29µM, CHX counter 14.2 (no result: Pf growth 48h)
O=C(/C=C/c1ccccc1)Nc1ccc(Br)cn1	Shiga toxin inh active, CHX counter 31
CCn1c(=NC(=O)c2ccco2)sc2cccc(F)c21	Shiga toxin inh 101, CHX counter 34
Cc1nc(CSc2nnc(Nc3cccc(C)c3C)s2)cs1	Pf growth 96h 7.4µM, Pf growth 48h inconclusive
CCn1nc(CC(=O)Nc2nnc(CC(=O)N3CCCC3)s2)c2ccccc2c1=O	NS1 function inh 20µM
Cc1c(C(=O)Nc2ccc(F)cc2)nnn1-c1cccc(C(F)(F)F)c1	Shiga toxin inh 49, CHX counter 47 (no result: NS1 function inh)
O=C(COc1ccccc1Br)NC1CCCC1	Shiga toxin inh 78, CHX counter 32
CCc1ccc(CN2CCCC(C(=O)Nc3ccccc3-c3ccc(OC)cc3)C2)o1 (centres undefined)	Pf growth 96h inconclusive, Pf growth 48h inconclusive (no result: FBPA Giardia inh)
O=C(CCC(=O)Nc1ccccc1Cl)NNC(=O)Nc1cccc([N+](=O)[O-])c1	Pf growth 48h inconclusive
Cc1cc(/C=C(/C#N)C(=O)Nc2ccccc2)c(C)n1-c1cccnc1	Pf growth 96h inconclusive, CHX counter 43 (no result: FBPA Giardia inh)
CCc1nc(SCC(=O)c2ccc(Cl)s2)c2oc3ccccc3c2n1	Shiga toxin inh 89, CHX counter 46
Cn1c(CN2CCCC2)nc2cc(NC(=O)COc3ccc(Cl)cc3)ccc21	Pf growth 48h inconclusive (no result: Pf growth 96h)
O=[As](O)(O)c1ccc(N=Nc2ccc(O)cc2)cc1	Pf growth 96h 2.9µM, Pf growth 48h inconclusive
CC(=O)N1CCN(Cc2nc3cc([N+](=O)[O-])ccc3n2C)CC1	none
O=C(NCc1nnc2c(C(F)(F)F)cc(Cl)cn12)c1cccnc1	none
Cc1ccc(NC2CCCN(C(=O)C3CCCCC3)C2)cc1C (centres undefined)	Pf growth 48h inconclusive
Cc1ccc(-c2ccccc2NC(=O)CCl)o1	Pf growth 96h inconclusive, CHX counter 15.9, Pf growth 48h inconclusive
CC(C)N(Cc1nc(-c2ccccc2)no1)C(=O)C(C)(C)C	none (no result: Pf growth 96h)
CCOc1ccc(-c2nc(CSCC(=O)N3CCN(c4cccc(OC)c4)CC3)c(C)o2)cc1	Pf growth 96h inconclusive, Shiga toxin inh 75.3, CHX counter 15.7 (no result: Pf growth 48h)
CCCNC(=O)c1oc2ccc3c(c2c1C)C(=O)CC(C)(C)O3	Shiga toxin inh 50, CHX counter 44 (no result: Pf growth 96h)
CCOc1ccc(N2CC(C(=O)Nc3ccc(F)cc3F)CC2=O)cc1 (centres undefined)	Pf growth 96h 9.3µM

Screening results as filed in PubChem.
